Laboratory results as given in PubChem BioAssay (NCATS).
Results filed as inconclusive are left out. Calls of active or inactive are those of the source. Unless noted, calls follow the shape of the dose curve; as a rule, active = well fitted curve in the direction sought with a large enough effect; inconclusive = small, poorly fitted or top-dose-only effect, or another doubt; inactive = no such curve, though single readings can be large; an effect the other way counts as inactive or inconclusive.

Tests used:
[1] = biological target: ATP-dependent 6-phosphofructokinase (Trypanosoma brucei brucei) (UniProt O15648); assay: qHTS Assay to Find Inhibitors of T. brucei phosphofructokinase: hit validation (AID 492961);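 also: luminescence reports ADP formed as PFK phosphorylates fructose-6-phosphate with ATP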
In short: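 Compounds titrated; %activity normalized to 0x and 1x enzyme controls, curve-fitted. Readout: ADP-Glo luminescence after 45 min room-temperature reaction of 1.25 nM PFK, 0.1 mM ATP, 0.5 mM F6P, pH 8.0.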

ATS189 = assay: qHTS profiling for inhibitors of Plasmodium falciparum proliferation (AID 504749); also: nearly all actives have a fitted effect of over 60% in size; also: potency is read from the fitted curve at half-maximal effect; conditions: P. falciparum in erythrocytes, SYBR Green DNA, 72 h; series mostly up to 12.8 µM
In short: (§1)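 Readout was DNA-dye fluorescence from lysed cultures, ex 485/em 535 nm. Parasitized red cells had grown 72 h with compound; data scaled between 0.29 uM artemisinin and DMSO wells and corrected using vehicle-only plates.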

CP217 = assay: as above; conditions: P. falciparum in erythrocytes, SYBR Green DNA, 72 h; series mostly up to 12.8 µM
In short: as §1

CP247 = assay: as above; conditions: P. falciparum in erythrocytes, SYBR Green DNA, 72 h; series mostly up to 12.8 µM
In short: as §1

CP250 = assay: as above; conditions: P. falciparum in erythrocytes, SYBR Green DNA, 72 h; series mostly up to 12.8 µM
In short: as §1

HB3 = assay: as above; conditions: P. falciparum in erythrocytes, SYBR Green DNA, 72 h; series mostly up to 12.8 µM
In short: as §1

SC27B = assay: as above; conditions: P. falciparum in erythrocytes, SYBR Green DNA, 72 h; series mostly up to 12.8 µM
In short: as §1

CP215 = assay: as above; conditions: P. falciparum in erythrocytes, SYBR Green DNA, 72 h; series mostly up to 12.8 µM
In short: as §1

CP297 = assay: as above; conditions: P. falciparum in erythrocytes, SYBR Green DNA, 72 h; series mostly up to 12.8 µM
In short: as §1

DIV14 = assay: as above; conditions: P. falciparum in erythrocytes, SYBR Green DNA, 72 h; series mostly up to 12.8 µM
In short: as §1

DIV17 = assay: as above; conditions: P. falciparum in erythrocytes, SYBR Green DNA, 72 h; series mostly up to 12.8 µM
In short: as §1

GB4 = assay: as above; conditions: P. falciparum in erythrocytes, SYBR Green DNA, 72 h; series mostly up to 12.8 µM
In short: as §1

[2] = biological target: Estrogen receptor (Homo sapiens) (UniProt P03372); assay: qHTS assay for small molecule antagonists of estrogen receptor alpha signaling (AID 588513; active = well fitted curve in the direction sought with a large enough effect in the signal ratio, with a control signal flat, not every such curve was filed as active; the % refers to the signal ratio)
In short: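 Cells were plated at 5000/well and incubated 4 h at 37 C. Compounds were added as 1:2 dilution series, duplicates. 17-beta-estradiol (0.5nM final) was added for 18 h before CCF4 detection.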

[3] = biological target: Estrogen receptor (Homo sapiens) (UniProt P03372); assay: qHTS assay for small molecule agonists of estrogen receptor alpha signaling (AID 588514; calls by dose curve; also: nearly all actives have a fitted effect of over 70% in size)
In short: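 Reporter-gene assay. […] controls beta-lactamase in HEK 293 GripTite cells; after 18 hrs with compound, CCF4 substrate is added for 2 hrs and fluorescence is read.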

[4] = qHTS assay for small molecule antagonists of peroxisome proliferator-activated receptor delta signaling (AID 588535; active = well fitted inhibition curve with a large enough effect in the signal ratio, with a control signal flat, not every such curve was filed as active; the % refers to the signal ratio;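 as to max response: cells co-treated with a PPAR-delta agonist as stimulator during compound exposure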); conditions: HEK293T PPARd-UAS-bla, beta-lactamase FRET ratio, 18 h; 460 nm channel
In short: (§2)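 Cells were seeded at 4000 per well in assay medium containing 2% charcoal/dextran FBS and held 5 hrs at 37 C. Compounds were then added for 18 hrs. CCF4 substrate was applied for 2 hrs at room temperature before fluorescence reading.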

[5] = biological target: Peroxisome proliferator-activated receptor delta (Homo sapiens) (UniProt Q03181); assay: as above
In short: as §2

[6] = biological target: Peroxisome proliferator-activated receptor gamma (Homo sapiens) (UniProt P37231); assay: qHTS assay for small molecule agonists of peroxisome proliferator-activated receptor gamma signaling (AID 588536; active = well fitted curve in the direction sought with a large enough effect in the signal ratio, with a control signal flat, not every such curve was filed as active; the % refers to the signal ratio)
In short: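 PPAR-gamma-UAS-bla HEK293 cells in medium with 1% charcoal/dextran-treated FBS were exposed to compounds for 16 h at 37 C. Beta-lactamase activity was read with CCF4 substrate (405 nm excitation, 460/530 nm emission).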

[7] = biological target: Peroxisome proliferator-activated receptor gamma (Homo sapiens) (UniProt P37231); assay: qHTS assay for small molecule antagonists of peroxisome proliferator-activated receptor gamma signaling (AID 588537; active = well fitted inhibition curve with a large enough effect in the signal ratio, with a control signal flat, not every such curve was filed as active; the % refers to the signal ratio;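 also: reporter cells co-stimulated with 50 nM rosiglitazone agonist during compound treatment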)
In short: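 Step one: plate 3000 HEK293 UAS-bla cells per well in medium with 1% stripped serum and hold 6-6.5 h at 37 C. Step two: add compound and 50 nM agonist for 16 h. Step three: CCF4 loading, fluorescence read.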

[8] = biological target: Vitamin D3 receptor (Homo sapiens) (UniProt P11473); assay: qHTS assay for small molecule antagonists of vitamin D receptor signaling (AID 588541; calls by dose curve;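 also: receptor activated by calcitriol during compound treatment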)
In short: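 VDR-UAS-bla HEK293T cells in 2% charcoal-stripped FBS were stimulated with 1-alpha,25-dihydroxyvitamin D3 (3 nM final) plus compound for 16 h at 37 C. The beta-lactamase CCF4 readout was normalized to 50 nM agonist and DMSO, and Hill fits gave IC50.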

[9] = biological target: Vitamin D3 receptor (Homo sapiens) (UniProt P11473); assay: qHTS assay for small molecule agonists of vitamin D receptor signaling (AID 588543; calls by dose curve)
In short: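 qHTS in agonist mode: compound titrations stimulate a VDR-driven β-lactamase reporter in HEK293T cells over 16 h at 37 °C. Response normalized to 50 nM 1α,25-dihydroxyvitamin D3 = 100%, DMSO = 0%; Hill fitting gives EC50 and maximal response.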

ATP-dependent 6-phosphofructokinase (Trypanosoma brucei brucei), sequence (O15648 whole entry, looked up): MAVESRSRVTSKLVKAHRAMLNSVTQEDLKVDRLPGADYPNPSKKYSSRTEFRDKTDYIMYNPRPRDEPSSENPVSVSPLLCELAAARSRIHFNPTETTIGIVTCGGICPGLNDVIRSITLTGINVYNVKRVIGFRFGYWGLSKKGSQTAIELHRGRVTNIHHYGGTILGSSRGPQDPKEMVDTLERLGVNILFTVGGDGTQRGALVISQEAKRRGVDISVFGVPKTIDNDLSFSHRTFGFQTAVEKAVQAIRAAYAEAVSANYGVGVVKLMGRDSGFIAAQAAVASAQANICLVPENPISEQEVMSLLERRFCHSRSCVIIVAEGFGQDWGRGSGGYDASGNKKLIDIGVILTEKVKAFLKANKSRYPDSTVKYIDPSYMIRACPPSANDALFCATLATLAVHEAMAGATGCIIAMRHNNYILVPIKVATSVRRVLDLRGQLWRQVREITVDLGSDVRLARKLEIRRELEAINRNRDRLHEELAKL
Vitamin D3 receptor (Homo sapiens), sequence (P11473 whole entry, looked up): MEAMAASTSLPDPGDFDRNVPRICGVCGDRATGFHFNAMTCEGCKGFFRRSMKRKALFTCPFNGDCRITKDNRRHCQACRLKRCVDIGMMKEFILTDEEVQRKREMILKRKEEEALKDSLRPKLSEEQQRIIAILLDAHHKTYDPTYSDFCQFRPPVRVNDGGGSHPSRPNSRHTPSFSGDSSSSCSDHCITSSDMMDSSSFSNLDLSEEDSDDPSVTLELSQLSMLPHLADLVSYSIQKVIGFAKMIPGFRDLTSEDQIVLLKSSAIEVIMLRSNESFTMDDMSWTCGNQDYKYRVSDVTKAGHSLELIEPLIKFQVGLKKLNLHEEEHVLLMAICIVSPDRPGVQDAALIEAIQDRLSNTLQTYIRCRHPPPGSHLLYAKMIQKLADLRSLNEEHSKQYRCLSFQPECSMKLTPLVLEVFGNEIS
Peroxisome proliferator-activated receptor gamma (Homo sapiens), sequence (P37231 whole entry, looked up): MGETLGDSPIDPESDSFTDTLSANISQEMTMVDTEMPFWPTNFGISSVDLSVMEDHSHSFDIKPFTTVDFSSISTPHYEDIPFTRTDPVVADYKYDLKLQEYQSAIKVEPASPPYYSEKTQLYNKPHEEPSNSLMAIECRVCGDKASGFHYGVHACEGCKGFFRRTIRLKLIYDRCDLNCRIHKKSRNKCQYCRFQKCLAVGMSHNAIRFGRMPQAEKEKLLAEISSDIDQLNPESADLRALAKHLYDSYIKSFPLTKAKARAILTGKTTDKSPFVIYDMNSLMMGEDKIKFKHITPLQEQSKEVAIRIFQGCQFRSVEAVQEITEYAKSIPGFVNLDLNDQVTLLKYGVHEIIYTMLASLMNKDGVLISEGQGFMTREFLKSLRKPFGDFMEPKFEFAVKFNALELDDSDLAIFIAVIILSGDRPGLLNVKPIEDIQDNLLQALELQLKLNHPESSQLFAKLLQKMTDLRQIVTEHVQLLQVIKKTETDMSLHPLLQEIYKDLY
Estrogen receptor (Homo sapiens), sequence (P03372 whole entry, looked up): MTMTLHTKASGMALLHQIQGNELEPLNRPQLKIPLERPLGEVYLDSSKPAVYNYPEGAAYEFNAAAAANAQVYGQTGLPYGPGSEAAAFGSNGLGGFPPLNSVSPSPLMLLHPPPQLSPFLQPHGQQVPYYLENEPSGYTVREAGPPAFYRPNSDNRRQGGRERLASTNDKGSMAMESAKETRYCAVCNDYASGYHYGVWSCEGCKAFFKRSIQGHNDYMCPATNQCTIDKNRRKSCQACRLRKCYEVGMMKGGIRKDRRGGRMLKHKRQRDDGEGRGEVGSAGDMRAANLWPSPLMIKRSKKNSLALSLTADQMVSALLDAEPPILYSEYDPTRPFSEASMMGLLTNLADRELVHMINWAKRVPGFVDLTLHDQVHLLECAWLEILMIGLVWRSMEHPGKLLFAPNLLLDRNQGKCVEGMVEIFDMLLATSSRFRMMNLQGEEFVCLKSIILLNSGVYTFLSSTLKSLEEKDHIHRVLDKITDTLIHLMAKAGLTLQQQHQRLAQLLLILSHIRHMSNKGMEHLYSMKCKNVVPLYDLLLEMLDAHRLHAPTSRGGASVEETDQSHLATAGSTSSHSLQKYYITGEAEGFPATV
Peroxisome proliferator-activated receptor delta (Homo sapiens), sequence (Q03181 whole entry, looked up): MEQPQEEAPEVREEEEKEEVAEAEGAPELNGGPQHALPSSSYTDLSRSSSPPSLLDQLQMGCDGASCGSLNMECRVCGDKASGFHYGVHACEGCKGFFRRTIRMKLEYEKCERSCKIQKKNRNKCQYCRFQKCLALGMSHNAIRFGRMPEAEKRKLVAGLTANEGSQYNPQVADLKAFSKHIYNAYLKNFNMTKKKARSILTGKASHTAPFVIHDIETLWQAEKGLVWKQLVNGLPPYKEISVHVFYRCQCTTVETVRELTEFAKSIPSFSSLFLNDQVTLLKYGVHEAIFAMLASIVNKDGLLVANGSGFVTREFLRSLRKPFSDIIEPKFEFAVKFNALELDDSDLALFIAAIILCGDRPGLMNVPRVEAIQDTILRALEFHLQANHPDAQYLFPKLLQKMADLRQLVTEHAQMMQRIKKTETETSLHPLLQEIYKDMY

CO[C@]12C(COC(N)=O)C3=C(C(=O)C(C)=C(N)C3=O)N1CC1NC12 (stereo partly drawn)
active: Potency (ATS189) 1260 nM | Potency (CP217) 1780 nM | Potency (CP247) 1410 nM | Potency (CP250) 1120 nM | Potency (HB3) 1000 nM | Potency (SC27B) 1000 nM
inactive: outcome [1]

OCC1OC(n2cnc3c(=S)nc[nH]c32)C(O)C1O (stereo not drawn)
inactive: outcome [1] | Potency (ATS189) | Potency (CP215) | Potency (CP217) | Potency (CP247) | Potency (CP250) | Potency (CP297) | Potency (DIV14) | Potency (DIV17) | Potency (HB3) | Potency (SC27B)

OCC1O[C@H](OC2C(CO)O[C@@](O)(CO)C2O)C(O)C(O)C1O (stereo partly drawn)
inactive: Potency (ATS189) | Potency (CP215) | Potency (CP217) | Potency (CP247) | Potency (CP250) | Potency (CP297) | Potency (DIV14) | Potency (DIV17) | Potency (GB4) | Potency (HB3) | Potency (SC27B)

COc1ccc(-c2cc(=O)c3c(O)cc(O[C@H]4OC(COC5OC(C)C(O)C(O)[C@H]5O)C(O)C(O)C4O)cc3o2)cc1O (stereo partly drawn)
inactive: Potency (ATS189) | Potency (CP215) | Potency (CP217) | Potency (CP247) | Potency (CP250) | Potency (CP297) | Potency (DIV14) | Potency (DIV17) | Potency (GB4) | Potency (HB3) | Potency (SC27B)

COC1CC(O[C@H]2/C(C)=C/CC3CC(C[C@]4(CCC(C)C(C5CCCCC5)O4)O3)OC(=O)[C@H]3C=C(C)/C(=N/O)C4OC/C(=C\C=C\[C@@H]2C)[C@@]43O)OC(C)C1O (stereo partly drawn)
inactive: outcome [1] | Potency (CP215)

CC(C)Oc1ccc2c(=O)cc(-c3ccccc3)oc2c1
inactive: outcome [1] | Potency (ATS189) | Potency (CP215) | Potency (CP217) | Potency (CP247) | Potency (DIV14) | Potency (DIV17) | Potency (HB3) | Potency (SC27B)

COc1ccc(CC(N)C(=O)NC2C(CO)OC(n3cnc4c(N(C)C)ncnc43)C2O)cc1 (stereo not drawn)
active: Potency (ATS189) 794 nM | Potency (CP215) 1070 nM | Potency (CP217) 794 nM | Potency (CP247) 891 nM | Potency (CP250) 1260 nM | Potency (CP297) 1200 nM | Potency (DIV14) 953 nM | Potency (DIV17) 757 nM | Potency (GB4) 675 nM | Potency (HB3) 1000 nM | Potency (SC27B) 1000 nM

CC(=O)N[C@@H]1C(O)OC(CO)C(O)C1O (stereo partly drawn)
inactive: Potency (ATS189) | Potency (CP215) | Potency (CP217) | Potency (CP247) | Potency (CP250) | Potency (CP297) | Potency (DIV17) | Potency (SC27B)

COc1c(Cl)ccc(Cl)c1C(=O)O
inactive: outcome [2] | outcome [3] | outcome [5] | outcome [6] | outcome [7] | outcome [8] | outcome [9]
-7.82%: max response [4]
